Source: PubChem BioAssay (Tox21)
Values joined by “and” are separate entries in the source; they are usually repeats but may differ in a detail not shown here. Equal values may be shown once. Records with an inconclusive call do not appear. Entries that show only a call come without a potency. Values without a mark were called inactive. Active and inactive are the calls of the source. Calls come from the whole dose curve; as a rule, active = well fitted cell-killing curve with a large enough effect in the repeat runs; inconclusive = weak or mixed curves, or effect the other way; inactive = no such curve, though single readings can be large or run the other way.

assay: qHTS assay for identifying genotoxic compounds that show differential cytotoxicity against isogenic chicken DT40 cell lines with known DNA damage response pathways - Rev3 mutant cell line (AID 743014); settings: chicken DT40 Rev3-/- viability, CellTiter-Glo, 40 h; series mostly up to 68.4 µM; note: nearly all actives have a fitted effect of over 55% in size
Excerpt: National Center for Advancing Translational Sciences [NCATS]
NIH Chemical Genomics Center [NCGC]
U.S. Environmental Protection Agency [EPA]
National Institutes of Environmental Health Sciences [NIEHS]
National Toxicology Program [NTP]
U.S. Food and Drug Administration [FDA]
DNA repair pathways play a critical role in cellular homeostasis by repairing DNA damage induced by endogenous processes and xenobiotics. Isogenic chicken DT40 cell lines deficient in different DNA repair pathways can be used to identify genotoxic compounds and aid in characterizing the nature of the DNA damage induced. Two DNA repair-deficient cell lines with disrupted genes, Rad54/Ku70 or Rev3, were used to screen the Tox21 10K compound library. Possible genotoxicity was based on the presence of a significant increase in cytotoxicity in one or more of the DNA repair-deficient cell lines compared to that observed in the parental DNA repair-proficient cell line. CellTiter Glo viability assay (Promega, Madison, WI) was used to measure cell viability in these cells after compound treatment. This assay includes the data from the Rev3 mutant cell line.
Tox21 Assay Protocol Summary:
300 DT40 mutant cells in 5 uL/well were dispensed into white, solid-bottom 1536-well plates using a Multidrop Combi (ThermoFisher Scientific, Waltham, MA) dispenser. After the assay plates were incubated at 37 C/5% CO2 for approximately 0.5 hour, 23 nL of compounds dissolved in DMSO, positive controls or DMSO only was transferred into the assay plate by a pintool work station (Kalypsys, San Diego, CA). The assay plates were incubated at 37 C/5% CO2 for 40 hours. After 5 uL per well of CellTiter-Glo reagent was added into each well of the assay plates, the plates were incubated for 30 min at room temperature and the luminescence intensity of the plates was measured using a ViewLux (PerkinElmer, Shelton, CT) plate reader.
Potency is the fitted concentration of half-maximal effect.

Row | SMILES | Potency | activity, negative = cytotoxicity
1 | CC(C)N(Cc1ccccc1)C(=O)C(C)(C)C | 68.6 µM (active) | 
2 | ClCOCCl | inactive | 
3 | CC(C)[C@]12CC(=O)[C@H](C)[C@H]1C2 | inactive | 
4 | CN(C)C1CCCCC1 | inactive | 
5 | CCC1(c2ccccc2)CCC(=O)NC1=O (stereo not given) | inactive | 
6 | CCOC(=O)c1ncn2c1CN(C)C(=O)c1c(I)cccc1-2 | inactive | 
7 | CCCC[N+](=O)[O-] | inactive | 
8 | Cc1cccc2sc3nncn3c12 | inactive | 
9 | C/C=C/CC#N | inactive | 
10 | OCC(Cl)CCl (stereo not given) | inactive | 
11 | O=c1[nH]oc2c1CCNC2 | inactive | 
12 | O=C1CC(=O)NC(=O)N1 | inactive | 
13 | CCOC1Oc2ccc(OS(C)(=O)=O)cc2C1(C)C (stereo not given) | 27.1 µM (active) | 
14 | O=P(O)(O)c1ccccc1 | inactive | 
15 | CN(CCO)CCO | inactive | 
16 | NNCc1ccccc1 | inactive | 
17 | C[N+]1(C)CCCCC1 | inactive | 
18 | O=P(O)(O)CN(CP(=O)(O)O)CP(=O)(O)O | inactive | 
19 | CCN(CC)C1CCCCC1 | inactive | 
20 | CN=CNc1ccc(C)cc1C | inactive | 

Row | SMILES | Potency | activity, negative = cytotoxicity
21 | C=C1C[C@@H]2[C@H](CC[C@]3(C)C(=O)CC[C@@H]23)[C@@]2(C)C=CC(=O)C=C12 | 11.9 µM (active) | 
22 | CCCN1CCC[C@@H]2Cc3nc(N)ncc3C[C@H]21 | inactive | 
23 | CCCN1CCC[C@@H]2Cc3[nH]ncc3C[C@H]21 | inactive | 
24 | C[C@H](N)C(=O)c1ccccc1 | inactive | 
25 | COC(=O)c1ccc(CBr)cc1 | inactive | 
26 | O=[N+]([O-])c1cccc(CCl)c1 | inactive | 
27 | Brc1c(Br)c(Br)c(Br)c(Br)c1Br |  | 4.56% [at 8.53 µM]
28 | O=C(CCl)NCO | inactive | 
29 | CC(C)(C)C(=O)C(Cl)Cl | inactive | 
30 | CNC(=O)Oc1ccccc1C(C)C | inactive | 
31 | C=CC(=O)OCCN(C)C | inactive | 
32 | COc1cc(CCN)cc(OC)c1OC | inactive | 
33 | ClC1=C(Cl)C2(Cl)C(CBr)CC1(Cl)C2(Cl)Cl (stereo not given) | 27.3 µM (active) | 
34 | CCCCCCC(=O)CCCCCC/C=C/C[C@@H](O)[C@H](O)[C@@](N)(CO)C(=O)O | 21.1 nM (active) and 11.9 nM (active) | 
35 | CC(C)c1ccc(O)cc1 | inactive | 
36 | COc1cc(CC(C)N)cc(OC)c1OC (stereo not given) | inactive | 
37 | O=C/C=C/c1ccco1 | inactive | 
38 | O=CCCl | 0.217 µM (active) | 
39 | BrCc1ccc(Br)cc1 | inactive | 
40 | C=CCc1cc(OC)c2c(c1)OCO2 | inactive | 
